Test results: PubChem BioAssay (NCI)
About 83,000 compounds went through this panel and 20% of them were active in at least one assay; those are over-represented in the sample as a whole.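 Single-dose data. Exposure time 48 hours. Values below 10 considered active.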 Unmarked numbers belong to inactive results. Calls of active or inactive are those of the source.

What was measured:
Assay in all cases: NCI-60 one-dose screen, 48 h (100 = growth as untreated, 0 = no growth, -100 = all killed)
Settings in all cases: 10 µM unless noted
[1] = test system: EKVX NSCLC
[2] = test system: UO-31 renal
[3] = test system: ACHN renal
[4] = test system: CAKI-1 renal
[5] = test system: A498 renal
[6] = test system: CCRF-CEM leukemia
[7] = test system: MOLT-4 leukemia
[8] = test system: RPMI-8226 leukemia
[9] = test system: OVCAR-8 ovarian
[10] = test system: OVCAR-5 ovarian
[11] = test system: OVCAR-4 ovarian
[12] = test system: IGROV1 ovarian
[13] = test system: HS 578T breast
[14] = test system: NCI/ADR-RES ovarian
[15] = test system: T-47D breast
[16] = test system: SR leukemia
[17] = test system: SK-OV-3 ovarian
[18] = test system: OVCAR-3 ovarian
[19] = test system: TK-10 renal

SMILES	growth [1]	growth [2]	growth [3]	growth [4]	growth [5]	growth [6]	growth [7]	growth [8]	growth [9]	growth [10]	growth [11]	growth [12]	growth [13]	growth [14]	growth [15]	growth [16]	growth [17]	growth [18]	growth [19] [%]
c1ccc(CNc2ncnc3ccc(-c4cnc5[nH]ncc5c4)cc23)cc1	46.6%	35%	34.5%	36.3%	-8.94% (active)	73.1%	34.6%	60.8%	71.2%	61.8%	79.4%	9.48% (active)	45%	81.9%	18.5%	–	–	–	–
N#Cc1c(-c2ccc(F)cc2)nc2c(C#N)c(Nc3ccccc3)nn2c1N	92.8%	90.7%	105%	90.7%	66.3%	96.1%	102%	104%	101%	–	103%	107%	99.6%	103%	88.3%	93.3%	117%	106%	–
Fc1ccc(-c2cc3nc(C(Cl)Cl)nc(-c4ccc(Cl)cc4)n3n2)cc1	5.99% (active)	27.4%	-63.6% (active)	-23.3% (active)	–	56.8%	19.3%	10.9%	19%	-4.91% (active)	-9.93% (active)	44.5%	8.56% (active)	20.3%	37.4%	3.51% (active)	-16.6% (active)	-31.9% (active)	17.3
CC(C)(C)Nc1nc2c(OCCc3ccccc3)cccn2c1-c1ccc(O)cc1	38.9%	57.3%	65.1%	80.1%	–	38.5%	22.7%	19%	65.9%	–	65%	–	86.7%	50.4%	35.9%	32.5%	–	74.9%	113
O=C(N/N=C/c1ccc([N+](=O)[O-])o1)c1[nH]c2ccc(Br)cc2c1-c1ccccc1	39.2%	30.9%	16.1%	20.3%	–	7.85% (active)	5.69% (active)	0.483% (active)	-5.13% (active)	35.7%	38.2%	15.6%	8.44% (active)	18.7%	53.9%	6.28% (active)	30.4%	21.9%	78.7
N#Cc1nc(-c2ccccc2)oc1N1CC[C@@H](CO)C1	98.5%	86.3%	95.9%	91.5%	–	93.6%	101%	99.5%	100%	108%	101%	94.5%	111%	–	98.1%	84.6%	116%	109%	123
Nc1ncc(-c2ccc3ncnc(N4CCc5cc(F)c(Cl)cc54)c3c2)cc1CO	-15.8% (active)	6.11% (active)	5.95% (active)	2.97% (active)	–	6.14% (active)	-14.6% (active)	-25.4% (active)	12.5%	19.9%	8.51% (active)	-54.7% (active)	-18% (active)	9.17% (active)	0.798% (active)	-6.6% (active)	-18.4% (active)	-19.8% (active)	–
Cc1cccc(/C=C/c2nn3c(-c4ccco4)nnc3s2)c1	81.3%	83.7%	102%	91.4%	77.5%	99.4%	104%	100%	100%	98.2%	98.7%	–	106%	–	89.2%	79%	114%	110%	101
COc1ccc(C(=O)/C=C/c2ccc(OCc3ccc(Cl)cc3)c(OC)c2)cc1OC	62.2%	54.1%	73.4%	59.7%	–	22.5%	38.6%	-2.25% (active)	58.4%	100%	68.6%	73.5%	82%	55.2%	50.6%	7.68% (active)	82.9%	78.5%	110
CC(=O)c1ccc(Nc2nc(SC(C)C)nc(-c3ccccc3)c2C#N)cc1	111%	82.1%	86.2%	88%	42.3%	96.1%	96.4%	95%	95.7%	100%	94.9%	89.7%	90.6%	92%	81%	91.5%	103%	–	101
COc1ccc(N/N=C/c2c(-c3ccc(S(C)(=O)=O)cc3)nc3ccccn23)cc1	69.2%	30.2%	32.2%	20.3%	35.6%	32%	18.6%	32.2%	49.1%	–	42.1%	–	62.4%	34%	26.2%	57.1%	62.2%	–	57.3
O=C(CSc1nccc(=O)[nH]1)Nc1ccc(-c2nc3ccccc3[nH]2)cc1	111%	108%	101%	112%	116%	101%	111%	109%	103%	–	112%	–	119%	111%	106%	117%	103%	123%	116
CN(C)CCCOc1c2ccccc2nc2c1oc1ccc(Cl)cc12	12.4%	4.84% (active)	1.64% (active)	-6.35% (active)	-6.15% (active)	16.8%	-1.53% (active)	-20.8% (active)	16.4%	12.4%	17.3%	-5.97% (active)	25.7%	3.58% (active)	31.2%	-26.7% (active)	20.5%	22%	–
COC(=O)C(C)NS(=O)(=O)/N=C1\NC(=O)NC1=C(Cl)Cl (configuration not stated)	104%	81.7%	98.2%	99%	–	95.9%	100%	104%	100%	98.8%	113%	–	107%	–	107%	93.2%	119%	117%	140
